PLAP activator – activates human placental alkaline phosphatase; P05187; purified PLAP enzyme, luminescent substrate read-out; active compounds read high; activation fold at 20 µM; hit rate 1.2% among 96,000; AID 696; in the data active = activation fold above about 2
Target sequence (P05187 whole entry, looked up): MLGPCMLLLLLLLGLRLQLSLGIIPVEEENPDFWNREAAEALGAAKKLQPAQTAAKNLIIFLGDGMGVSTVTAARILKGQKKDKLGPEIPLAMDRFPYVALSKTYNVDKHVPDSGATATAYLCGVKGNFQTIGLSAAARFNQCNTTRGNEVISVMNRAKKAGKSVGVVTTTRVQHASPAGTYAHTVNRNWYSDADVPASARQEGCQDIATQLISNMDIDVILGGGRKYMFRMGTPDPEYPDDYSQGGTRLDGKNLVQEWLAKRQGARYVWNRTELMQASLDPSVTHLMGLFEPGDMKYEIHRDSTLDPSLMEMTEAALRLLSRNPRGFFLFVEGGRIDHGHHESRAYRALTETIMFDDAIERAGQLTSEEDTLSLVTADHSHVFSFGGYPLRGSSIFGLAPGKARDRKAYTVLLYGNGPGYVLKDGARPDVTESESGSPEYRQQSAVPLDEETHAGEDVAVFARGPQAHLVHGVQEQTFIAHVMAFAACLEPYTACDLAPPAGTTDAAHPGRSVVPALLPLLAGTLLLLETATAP
PostGolgi ctrl – inhibits growth of the yeast control strain; efflux-deficient yeast background strain, growth absorbance A615, 16 h; AID 738; hit rate 5% among 98,000; inhibition, % at 10 µM
PostGolgi yeast – growth inhibition of a yeast mutant, post-Golgi transport screen; hit rate 0.9% among 98,000; AID 739; post-Golgi transport phenotypic cell assay; inhibition, % at 10 µM;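 note: yeast cells grown in 1536-well plates; yeast grown about 18 h at 30C before absorbance read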
Cav32 inh – inhibitors of human Cav3.2 T-type calcium channel | O95180 | B-score at 10 µM | hit rate 4% among 100,000 | Cav3.2-expressing cells, Fluo-4 calcium fluorescence FDSS; active compounds read low;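 active = single-dose well whose peak fluorescence ratio is a statistical outlier from its plate by either plate-standardised score or position-corrected B-score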
hDAT+cocaine – human DAT dopamine uptake with cocaine, either direction. LLC-PK1 hDAT cells, [14C]-dopamine uptake with cocaine IC80; actives deviate in either direction. B-score at 10 µM. hit rate 1.3% among 110,000. AID 449768;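 active = Z score or B-score, a plate-position-corrected score, falls beyond the plate's 99.7% confidence bounds, in either direction; inactive = both scores lie inside the 99.7% bounds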;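 note: scored against the spread of the other compound wells on the same plate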
The depositor's hits bear a star; . = not tested or not shown. Rows were chosen to be rich in hits. Some 9.6% of all compounds tested hit in one or more screens of this group. Cut-off read from the data, not from the text of the source, unless noted: active = inhibition above about 30%; inactive = the rest.

SMILES	PLAP activator	PostGolgi ctrl	PostGolgi yeast	Cav32 inh	hDAT+cocaine
COC(C[C@@H](O)C[C@H](O)COCc1ccccc1)OC	.	.	.	0.48	-0.091
CCN(CCCNC(=O)C1CCCN(S(=O)(=O)c2cnc[nH]2)C1)c1ccccc1 (stereo not given)	1.4	0	5	-1.4	0.34
Cc1cc(Br)ccc1NC(=O)CN1C(=O)C2C3CC(c4ccccc4)C(C3)C2C1=O (stereo not given)	1.2	53*	2	.	.
CC(C)c1nc(NCC2CCCO2)c(C#N)c2c1COC(C)(C)C2 (stereo not given)	1.2	18	2	-3.5*	1.2
CCCc1c(O)c2ccccc2n(-c2ccccc2)c1=O	1	19	-23	1.4	-0.0058
COc1ccccc1-c1cc(C(=O)N/N=C/C=C/c2ccccc2[N+](=O)[O-])c2ccccc2n1	1.7	9	-7	-4.1*	1.2
CCOC(=O)CCC(=O)Nc1ccccc1C(N)=O	0.9	2	-5	0.0096	-1.2
CC(C)n1cc(/C=C(\C#N)S(=O)(=O)c2ccccc2)c2ccccc21	1.1	36*	0	-2.6	0.019
CC12C=CC3(O1)C(C(=O)N(c1ccccc1)C3C(=O)NC1CCCC1)C2C(N)=O (stereo not given)	.	.	.	0.26	-0.054
CC(NC(=O)CCSc1nc(-c2ccco2)cc(C(F)(F)F)n1)c1ccccc1 (stereo not given)	1.1	23	-2	-6*	-0.012
COC(=O)c1ccccc1NC(=O)CN1CCC(NC(=O)c2ccccc2C)CC1	1.4	7	17	1.7	0.0096
O=C(NCc1ccc2c(c1)OCO2)c1cccc(S(=O)(=O)N2CCOCC2)c1	0.9	9	-6	0.9	0.06
Cc1ccc(S(=O)(=O)N(C)c2ccc(C(=O)N3CCCCC3)cc2)cc1	2.1*	5	10	0.86	0.089
CC(OC(=O)c1nsc(Cl)c1Cl)C(=O)NC(C)(C)C (stereo not given)	.	.	.	0.94	0.34
Nc1nn(S(=O)(=O)c2cccc3nsnc23)cc1-c1ccc(Br)cc1	0.8	72*	79*	-5.9*	1.6
Cc1cc(C)c2c(n1)nn1c(NCCCn3ccnc3)cc(C)nc21	2.5*	.	.	.	.
Cc1cc(C)c(S(=O)(=O)Nc2ccc[nH]c2=O)c(C)c1	2*	21	3	-0.49	-0.15
COc1ccc2[nH]c(=O)c(CN(C(=O)c3ccccn3)C3CCCCC3)cc2c1	1.3	6	12	.	0.25
COc1cccc(NC(=O)c2cccc(OC)c2OC)c1	1.2	48*	-9	-1.4	-0.012
Cc1cccc(-c2noc(CN(C(=O)c3ccc4c(c3)OCO4)C(C)C)n2)c1	1.1	3	6	-5.1*	0.57
CCOC(=O)c1c(NC(=O)CN2CCCCC2)sc2c1CCC(C=O)=C2Cl	1	8	40*	0.016	0.022
Cc1nnc(SC(=O)N2c3ccccc3Sc3ccccc32)s1	1	75*	13	-0.62	-0.042
CCOC(=O)CN1C(=O)C(O)(CC(=O)c2cccc(OC)c2)c2ccccc21 (stereo not given)	1	4	1	0.037	0.3
CCCCC1=CC2=CC(=O)C(C)(OC(=O)CC)C(=O)C2=CN1CC(C)C (stereo not given)	.	.	.	0.023	-1.9
CCOC(=O)C1=C(N)N2C(=O)C(C)SC2=C(C(=O)OC)C1c1ccccc1OC (stereo not given)	1	75*	110*	.	-0.25
SMILES	PLAP activator	PostGolgi ctrl	PostGolgi yeast	Cav32 inh	hDAT+cocaine
O=C(NCc1ccc(Cl)cc1)c1noc2c1CCCCC2	0.9	14	6	-5*	-0.92
O=S(=O)(Nc1nccs1)c1ccc(Cl)cc1	0.9	3	12	-3.4*	-0.77
CC(=O)c1nc2ccccc2n1S(=O)(=O)c1ccc(C)cc1	1.1	40*	8	-0.41	-0.1
O=C(/C=C/c1ncc(C(F)(F)F)cc1Cl)OCc1ccccc1	1	3	19	-1.3	-1.3
CN1c2ccccc2C(C)(C)[C@]12C=Cc1cc(O)ccc1O2	0.5	14	-5	-0.085	1.4
Cc1ccc2nc(Nc3nc(CSc4nnnn4-c4ccccc4)cc(=O)[nH]3)nc(C)c2c1	2.8*	23	13	-0.93	0.13
CCCCCCCCn1c(N2CCN(c3cccc(Cl)c3)CC2)nc2c1c(=O)[nH]c(=O)n2C	1.7	5	-3	-2	1.2
O=C(NCC(c1cccnc1)N1CCN(c2ccccc2)CC1)C1CCCCC1 (stereo not given)	1.1	7	46*	0.2	-0.066
CCC(C)Nc1nc(OCC(F)(F)F)nc(OCC(F)(F)F)n1 (stereo not given)	0.9	20	-2	-0.1	-0.085
C=CCNC(=O)c1ccc2nc(-c3ccccc3)c(-c3ccccc3)nc2c1	1	36*	8	-0.93	0.61
Cc1ccc(C(=O)N[C@@H](C)CN2C3=NC[C@H](C)N3C[C@H]2Cc2ccc(O)cc2)cc1Br	.	.	.	-0.56	-1.6
C=CCOC(=O)C1=C[C@@H](c2ccc(Br)cc2)C[C@@H](OCc2ccc(CO)cc2)O1	.	.	.	-1.1	-0.82
O=C1CN(C(=O)c2cccs2)c2ccccc2N1	0.8	33*	-4	0.057	-0.47
CCOC(=O)C(CC)(CC)/C(C)=N/NC(=O)CC#N	1.3	2	5	-0.11	-1.5
COc1ccc(S(=O)(=O)N2CC3C4C=CC(C4)C3C2)cc1 (stereo not given)	0.9	47*	-6	-3.6	-0.89
CC(C)CC(=O)N1CCN(S(=O)(=O)c2ccc(F)cc2)CC1	0.9	39*	-6	-0.29	-1.9
CCCn1c(NCc2cc(OC)ccc2OC)nc2ccccc21	0.8	2	-8	-4.8*	1.2
C=CCn1c(SCc2c(C(=O)OC)sc(N)c2C(=O)OC)nnc1-c1ccc(Br)cc1	1.6	20	11	-4.6*	1.6
CC(=O)N(C)c1ccc(OCC(O)Cn2c3ccc(Cl)cc3c3cc(Cl)ccc32)cc1 (stereo not given)	1.6	57*	73*	0.068	-0.26
Cc1ccc(CSc2nnc(-c3cccnc3)o2)cc1	1.1	2	16	-0.19	0.59
Cc1ccc2c(c1)[nH]c1c(N3CCN(Cc4ccc5c(c4)OCO5)CC3)ncnc12	1.8	.	.	.	.
Cc1ccc(-c2nnc(SCC(=O)N3CCOCC3)nc2-c2ccc(C)cc2)cc1	1.6	-3	-9	-0.1	0.48
Cc1cc(C)n(C(=O)C2CCCN2S(=O)(=O)c2ccc(Cl)cc2)n1 (stereo not given)	1.1	3	1	.	.
O=C(COc1cccc2ccccc12)N/N=C/c1ccc(Sc2nc3ccccc3s2)o1	1.2	6	6	-2.9	0.37
Cc1ccc(Cn2ccc(=O)c(OCc3c(Cl)cccc3Cl)c2C)cc1	0.8	48*	4	0.12	-0.042
CN(C)c1ccc(/C(=N\O)c2ccccc2)cc1	0.8	6	-2	-2.9	0.73
CC1CCN(c2nc3c(c(=O)n(C)c(=O)n3C)n2CCSc2nc3ccccc3s2)CC1	1.4	36*	16	-1.3	0.16
COCCCn1c(=NC(=O)c2ccncc2)c(C#N)cc2c(=O)n3cccc(C)c3nc21	1	0	10	-2.5	0.59
O=C(CSc1nnc(-c2ccc(OC(F)F)cc2)o1)NCc1cccs1	0.9	19	-14	-0.56	-0.12

Bioassay records from PubChem.
